# Most compounds without a hit are left out; they make up all but 12% or so of the library.
# Cycloheximide cs: affects cycloheximide protein synthesis inhibition readout, counter-screen. 12% of 300,000 active. AID 2314. max response, %. cell reporter, cycloheximide protein synthesis inhibition counterscreen; in the data active means max response mostly above about 13%, no sharp cut-off; inactive means mostly below about 14%; further: read at 38.3 µM for the half of the compounds with a filed dose; 0% is about no effect
# Shiga toxin inh: blocks Shiga toxin action in Vero cells; Vero cells, Shiga toxin protein synthesis inhibition reporter; inhibition, % at 38.7 µM; 9.2% of 290,000 active; AID 2315; in the data active means inhibition mostly above about 28%, no sharp cut-off; inactive means mostly below about 43%; further: 0% is about no effect
# NS1 function inh: influenza NS1 inhibition; Potency, µM (top dose mostly 46.1 µM), for inactives: at the highest dose activity, positive = more growth; AID 2326; 0.4% of 270,000 active; further: potency means the concentration at half of the fitted maximal effect; actives are rising curves; nearly all actives have a fitted effect of over 50% in size
#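 Growth recovery, yeast-based: influenza A NS1 expressed in S. cerevisiae causes slow growth, and suppressors are detected by OD600. The parent strain without NS1 is used as positive control.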
# SARS PLpro yeast-1: SARS-CoV PLP inhibition in yeast | AID 485353 | 0.19% of 330,000 active | S. cerevisiae expressing SARS-CoV PLpro, growth rescue | Potency, µM (doses to about 32.9 µM), without a hit: top-dose activity, positive = growth rescue, actives largely listed as activators; further: potency means the concentration at half of the fitted maximal effect; 0% is about no effect; nearly all actives have a fitted effect of over 55% in size
# SARS PLpro yeast-2: Validates SARS-CoV PLpro inhibitor hits in yeast; yeast expressing SARS-CoV PLpro, growth phenotype rescue; calls only; shares compounds with SARS PLpro yeast-1; 19% of 1,000 active; call rule not given here
# Numbers without * were called inactive; i = inactive; ? = inconclusive; . = no result shown; + = active, no number. Unless noted, the call rests on the fitted dose curve.
SMILES,Cycloheximide cs,Shiga toxin inh,NS1 function inh,SARS PLpro yeast-1,SARS PLpro yeast-2
COc1cccc(CN(C)C(=S)Nc2cccc(C)c2)c1,0,-10,.,-3%,.
CCOC(=O)c1ccc(NC(=O)CCC(=O)OC)cc1,8,4,-3%,-19%,.
Cc1ccc(CC2C(=O)N(c3nc(C)cc(C)n3)C(=O)C2C)cc1 (centres undefined),-1,18,3%,0%,.
COc1ccc(OCCCC(=O)Nc2nc(C)c(C(C)=O)s2)cc1,-2,24,4%,-1%,.
Cc1[nH]c(=S)sc1Cc1ccc(Cl)c(Cl)c1,1,-12,11%,?,+
O=C(CNC(=O)c1cccc(Br)c1)N/N=C/c1cc(Br)cc(Br)c1O,2,-13,.,3.5µM*,+
COc1ccc(NC(=O)NCc2cccnc2)cc1,8,-11,13%,1%,.
CCN(CC)CCn1c2ccccc2c2nc(C)sc21,1,-17,-3%,-4%,.
O=c1c(N2CCOCC2)nsnc1N1CCOCC1,-6,-10,4%,?,i
Cc1nn(-c2ccccc2)c(N)c1Sc1cccc([N+](=O)[O-])c1,11,2,-39%,-8%,.
CCN(CC)S(=O)(=O)c1ccc(OC(C)C)c(NC(=O)C2=COCCO2)c1,.,.,.,-2%,.
Cc1cc(C)cc(NC(=O)C(=O)NCc2ccccn2)c1,-2,-6,1%,?,i
Cc1cccc(Oc2ccccc2NS(=O)(=O)c2ccc(CCC(=O)O)cc2)c1,.,.,.,2.2µM*,i
O=c1cccc2n1CC1CC2CN(Cc2ccc3c(c2)OCO3)C1 (centres undefined),-2,-7,-2%,?,?
CCN1C(=O)NC(c2cc(Br)ccc2OC)C(C(=O)OC)=C1C (centres undefined),3,-11,-22%,3%,.
Cc1nn(C)c(C)c1/C=C1/CC2C3CC=C4CC(O)CCC4(C)C3CCC2(C)C1=O (centres undefined),-6,-2,-15%,13µM*,i
CCCC(=O)c1c(NC(C)C)cc(C)oc1=O,1,-9,-14%,-1%,.
N#CN(CC(N)=O)c1nc(N2CCCCC2)nc(N2CCCCC2)n1,-3,-17,2%,?,i
Cc1cc(SC#N)cc(C)c1NC(=O)CCl,2,4,-3%,.,i
CC1CCCCN1C(=O)CN1CCN(S(=O)(=O)c2ccc(Br)cc2Cl)CC1 (centres undefined),.,.,.,1%,.
COc1ccc(C(=O)Nc2sc(C)c(-c3ccccc3)c2C#N)cc1OC,10,24,5%,-6%,.
Cc1ccc([N+](=O)[O-])cc1NC(=O)C1CCN(S(C)(=O)=O)CC1,-2,11,12%,?,i
O=C(CCN1CCOCC1)NC1CCCN(Cc2ccccc2F)C1 (centres undefined),-2,-13,5%,?,i
CCCCCC(=O)NNC(=S)NC(=O)c1cccc([N+](=O)[O-])c1,-1,1,-9%,11µM*,i
O=C(Nc1nc2cc3c(cc2s1)OCCO3)c1ccco1,-8,-14,-28%,-13%,.
SMILES,Cycloheximide cs,Shiga toxin inh,NS1 function inh,SARS PLpro yeast-1,SARS PLpro yeast-2
O=C(O)c1ccc(N=NN2CCCCCC2)cc1,42*,74*,16%,13µM*,i
N#Cc1ccc(CN2CCN(C(=O)Cn3nc(C(N)=O)c4ccccc4c3=O)CC2)cc1,-2,-10,-9%,-1%,.
COc1ccc(NC(=O)c2ccsc2NC(C)=O)cc1,9,42,.,-8%,.
COc1ccc(/C=C/C(=O)OCC(=O)Nc2cc(C(F)(F)F)ccc2Cl)cc1,-3,-1,22%,2%,.
Cc1noc(C)c1-c1ccc2ncnc(NCc3ccccc3F)c2c1,14,14,.,.,.
CC1Sc2ccc(C(=O)Nc3ccccc3OC(F)F)cc2NC1=O (centres undefined),.,.,.,-3%,.
Cc1cc(C)nc(NC(=O)COc2ccc(Cl)cc2)c1,.,.,-21%,.,.
Cc1ccc(NC(=O)CN(C)S(=O)(=O)c2cccs2)cc1C,35*,90*,12%,?,i
CC(C)c1ccc(NC(=O)c2cc([N+](=O)[O-])ccc2N2CCOCC2)cc1,-3,-2,10%,1%,.
O=C(CN1C(=O)CCSc2ccccc21)Nc1ccc2c(c1)OCO2,-2,-30,-4%,3%,.
O=C(/C=C/c1ccco1)Oc1cc(Br)cc(/C=N/NC(=O)c2ccccc2O)c1,39*,22,18%,.,i
CN(CC(=O)Nc1ccc(Cl)c(C(F)(F)F)c1)C(=O)c1cccc(N2C(=O)CCC2=O)c1,.,.,.,-2%,.
O=S(=O)(Cc1cnc(Cl)s1)c1ccccc1,-2,-1,1%,13µM*,i
O=C(N/N=C/c1c(O)n(CCC2=CCCCC2)c(=O)[nH]c1=O)c1ccccc1,27*,21,5%,10µM*,i
O=C(CSc1nc(=O)n2ccccc2n1)N1CCCCCC1,.,.,.,-4%,.
O=C(CC1SC(N2CCCCC2)=NC1=O)Nc1cccc(C(=O)Nc2ncccc2O)c1 (centres undefined),.,.,.,?,i
O=C(COC(=O)c1cnc(Cl)c(Cl)c1)Nc1ccc(S(=O)(=O)N2CCCC2)cc1,-2,14,6%,?,i
COCCNC(=S)NC(=O)CC12CC3CC(CC(C3)C1)C2,-4,-4,0%,?,+
CCCC(=O)NC(c1ccc2c(c1)OCO2)c1cc(Cl)c2cccnc2c1O (centres undefined),2,-5,20%,2.8µM*,i
CCOc1cccc(OCCNC2CCCC2)c1,-3,1,-7%,0%,.
c1ccc2cc(-c3cc(-c4cc(-c5ccc6ccccc6c5)on4)no3)ccc2c1,.,.,-3%,.,.
C=C1CC2C=C(NC(C)=O)CC(C1)C2 (centres undefined),-5,-3,2%,?,i
COc1ccc(C(OCCN2CCC[C@H](C(=O)O)C2)(c2ccc(OC)cc2)c2ccc(OC)cc2)cc1,-6,3,.,.,.
Cc1cc(-n2ccnc2)n2c(nc3ccccc32)c1C#N,-2,-21,5%,?,?
O=C(CN1CCCc2ccccc21)N/N=C/c1c(O)ccc2ccccc12,34*,48*,12%,10µM*,i
SMILES,Cycloheximide cs,Shiga toxin inh,NS1 function inh,SARS PLpro yeast-1,SARS PLpro yeast-2
O=C1CC(c2ccccc2Cl)CC(O)=C1C=Nc1ccccc1 (centres undefined),2,-2,-6%,-12%,.
NC(=O)c1ccc(NC(=O)CC23CC4CC(CC(Br)(C4)C2)C3)cc1,1,7,2%,6%,.
COc1ccc(NC(=O)CN(C)S(=O)(=O)c2ccc3c(c2)OCCO3)c2ncccc12,-2,11,-7%,-12%,.
CCOc1ccc(C(=O)CSCC(=O)O)cc1,18,21,.,1%,.
CC(C)CC(=O)NN(C)c1nc(-c2ccccc2)nnc1C(F)(F)F,0,-9,-9%,?,i
Cc1ccc(NC(=O)c2nc[nH]c2C(=O)NCCCCCCNC(=O)c2[nH]cnc2C(=O)Nc2ccc(C)cc2)cc1,.,.,.,13µM*,i
O=C(Nc1nc2ccc(F)cc2s1)c1cccc(S(=O)(=O)N2CCc3ccccc32)c1,24*,35,13%,3.2µM*,i

# Bioassay records (PubChem)
